An excerpt weighted towards active compounds, which were near 2.2% of everything screened.
Efa HMGR inh: inhibitors of class II HMG-CoA reductase from Enterococcus faecalis | inhibition, % at 10 µM | purified E. faecalis HMGR, NADPH absorbance 340 nm kinetic | 0.41% of 190,000 active;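 active = inhibition above a set limit, the median over all tested compounds plus 3 SD, cut at about 9.5% in these data; inconclusive = no clear call, values can overlap the other calls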;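 note: enzyme runs in reverse so mevalonate oxidation gives rising NADPH absorbance; 0% = complete reaction with DMSO and 100% = background rate lacking mevalonate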
p47phox inh: inhibitors of human p47phox binding; p47phox/p22phox peptide binding, fluorescence polarization, 2 h; inhibition, % at 24.7 µM; 0.53% of 220,000 active; AID 1274;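 active = inhibition above about 30%, limit read from the data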;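 note: 0% = p47phox with labelled peptide and 100% = labelled peptide alone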
Target sequence (P14598 whole entry, looked up): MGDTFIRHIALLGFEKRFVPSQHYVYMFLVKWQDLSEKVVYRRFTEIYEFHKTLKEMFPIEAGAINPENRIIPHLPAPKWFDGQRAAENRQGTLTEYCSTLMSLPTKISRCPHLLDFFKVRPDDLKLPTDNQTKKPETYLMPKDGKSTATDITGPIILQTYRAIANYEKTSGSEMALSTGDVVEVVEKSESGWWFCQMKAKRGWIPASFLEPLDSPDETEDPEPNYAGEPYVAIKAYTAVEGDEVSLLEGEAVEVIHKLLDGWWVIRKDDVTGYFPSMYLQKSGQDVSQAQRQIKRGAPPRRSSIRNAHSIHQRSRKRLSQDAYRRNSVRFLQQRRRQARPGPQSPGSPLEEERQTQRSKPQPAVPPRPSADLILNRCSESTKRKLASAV
Arbovirus anti: antivirals against arbovirus infection; arbovirus infection cell-based antiviral screen; inhibition, % at 10 µM; 0.37% of 200,000 active; AID 1251; in the data active = inhibition above about 30%
Redox H2O2 prof: compounds producing H2O2 with reducing agent – biochemical, NIH compound library profiling, artefact control for MLSCN library redox annotation, primary screen | AID 878 | DTT-dependent redox cycling H2O2, phenol red/HRP absorbance; 100% = 100 µM peroxide control, 0% = buffer | 0.03% of 200,000 active | activation, % at 10 µM;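 active = activation of at least 50% relative to the plate's high and low controls in the primary single-dose screen; inactive = activation below 50%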;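 note: compound incubated with DTT at 0.8 mM final as the reducing agent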
Autophagy HCS: autophagy modulation, high-content screen; MEF GFP-LC3 puncta imaging; test concentration mostly 10 µM; calls only at 10 µM (by protocol); 0.98% of 190,000 active; AID 463193;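 active = percentage of spot-positive cells more than 3 SD above its plate mean, without a fluorescence outlier flag or 80% toxicity; inconclusive = no clear call, values can overlap the other calls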;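 note: spot-positive cell cutoff set from DMSO-treated cells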
Ins promoter up: MIN6 insulin promoter up-regulation. MIN6 insulin promoter-GFP reporter, high-content imaging; stronger effect = higher value. z-score at 5 µM. 0.3% of 190,000 active;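 active = z-score above 3 at 5 µM with at least 500 cells counted in the well; inconclusive = wells under 500 cells, flagged as cytotoxic or low count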
* = called active by the depositor; i = inactive; ? = inconclusive; / = no result given; + = active, no number.

SMILES	Efa HMGR inh	p47phox inh	Arbovirus anti	Redox H2O2 prof	Autophagy HCS	Ins promoter up
CCOC(=O)c1cc(-c2ccccc2)sc1NC(=S)Nc1cc(C)ccn1	3	-1	-4	-2	+	0.24
CCn1c(Cc2c(C)[nH]c3ccccc23)nnc1SCC(=O)NCc1ccccc1	-3	41*	8	0	i	-0.97
Cc1nc(CN2CCCCC2)cc(=O)[nH]1	0	8	4	-2	i	0.59
CC(C)(Oc1ccc(Cl)cc1)C(=O)NC1=NN(c2ccccc2)C(=O)C1	2	-6	35*	0	i	-0.16
O=C(Nc1cccc(S(=O)(=O)N2CCCCC2)c1)c1c2c(nc3ccccc13)CCN(Cc1ccccc1)C2	1	-62	-16	0	+	/
CC1CN(C(=O)CSc2nnc(-c3ccc(Cl)cc3)n2C)CC(C)O1 (centres undefined)	12*	-19	5	0	i	-0.33
O=C(c1ccco1)N1CCN(Cc2nc(Cc3ccccc3)no2)CC1	-3	131*	4	0	i	0.33
COc1ccccc1OCC(=O)NNc1c2ccccc2nc2ccccc12	/	-8	/	/	/	-0.13
O=C1CSC(c2cccnc2)N1c1cccc(Cl)c1 (centres undefined)	13*	-8	7	0	i	-0.02
Cc1nc2ccc(NC(=O)c3nn(CC(C)C)c(=O)c4ccccc34)cc2s1	-7	-23	-25	0	i	-2
COc1ccc2c(C(=O)CN(C)C3CCCCC3)c[nH]c2c1	-2	-23	2	3	i	4.5*
COc1cc(NS(=O)(=O)c2ccc(NC(=S)NC(=O)CC(C)C)cc2)nc(OC)n1	13*	4	5	1	i	/
COCC1CCN(Cc2cn[nH]c2-c2cc(OC)c(OC)c(OC)c2)CC1	11*	2	1	-1	i	0.62
CCCCn1[nH]c(-c2ccccc2)cc1=O	0	-7	-3	-1	i	0.04
Cc1ccc(C)n1-c1sc2c(c1C#N)CCC(C)C2 (centres undefined)	0	-19	0	0	i	1.6
CCOc1ccc(-n2c(SCC(=O)N3CCc4ccccc43)nnc2-c2c[nH]c3ccccc23)cc1	-7	48*	-8	1	i	-0.04
COc1ccc(OCC(=O)Nc2ccc(NC(=O)c3cccs3)c(OC)c2)cc1	-1	-4	11	-1	i	0.07
Cc1ccc(Nc2nc(C)c3c(n2)CC(C)CC3=O)c(C)c1 (centres undefined)	/	3	/	/	/	-0.59
Cc1ccc(N=C2SC(C(=O)O)CC(=O)N2C)cc1C (centres undefined)	-5	6	1	-1	i	0.99
CCn1c2ccc(Cl)cc2c2nc3ccccc3nc21	-6	-1	13	-1	i	-0.4
CCC(C)NC(=O)c1ccc([N+](=O)[O-])c(Cl)c1 (centres undefined)	-6	-10	-2	0	i	0.5
NNc1ncnc2scc(-c3ccc(Cl)cc3)c12	-1	-3	-24	-1	i	-0.03
CCOc1ccc(/C=N/NC(=O)c2nnn(-c3nonc3N)c2-c2ccc(OCC)cc2)cc1	0	-3	2	0	i	0.25
Cc1ccc(C2C(C#N)=C(N)OC3=C2C(=O)CCC3)s1 (centres undefined)	-2	-4	-2	0	i	0.05
Cc1cccc(N2CCN(C(=O)Cc3c(C(=O)O)[nH]c4ccc(Cl)cc34)CC2)c1C	-2	-9	9	0	i	-0.27
SMILES	Efa HMGR inh	p47phox inh	Arbovirus anti	Redox H2O2 prof	Autophagy HCS	Ins promoter up
COc1cccc(/C=N/NC(=O)Cn2cnc3c2c(=O)n(C)c(=O)n3C)c1	/	6	/	/	/	-0.02
CC1=NN(C(=O)c2ccc(C)cc2)C(O)(C(F)(F)OC(F)(F)F)C1 (centres undefined)	4	0	-12	-5	i	/
COC(=O)Cn1c2ccc(F)cc2c2nc(C)sc21	-2	-8	6	-1	i	0.18
O=C(C1=C[C@H](c2coc3ccccc3c2=O)C[C@H](OCCCCO)O1)N1CCOCC1	-1	/	2	1	i	/
CC(=O)c1sc(N/N=C2\CC3CCC2(C)C3(C)C)nc1C (centres undefined)	0	-16	4	0	i	-0.87
CCSc1nnc(NC(=O)c2ccc(Br)s2)s1	-8	-31	31*	1	i	-0.16
CN(c1ccccc1)S(=O)(=O)c1cccc(NC(=O)C2CC(=O)N(Cc3ccccc3)C2)c1 (centres undefined)	/	+	/	/	/	0.84
CCC(=O)NC(=S)Nc1ccc(NC(=S)NC(=O)c2ccccc2)cc1	6	-25	1	0	i	-0.67
CCNC(=O)c1c(NC(=O)c2cc(-c3cc(C)ccc3O)n[nH]2)sc2c1CCCC2	1	52*	-11	0	i	-0.22
Cc1[nH][nH]c(=O)c1C(c1c(C)[nH][nH]c1=O)c1cn(Cc2ccc(Cl)c(Cl)c2)c2ccccc12	39*	-10	15	0	i	-0.14
CC(=O)N(C)c1nc(N)n(-c2ccccc2)n1	16*	-5	4	0	i	0.75
COc1ccc(C2CCCN2C(=O)Nc2ccc(Cl)cc2)cc1OC (centres undefined)	4	4	0	-3	+	-0.62
Cc1cc(C)nc(Nc2n[nH]c(-c3ccccc3Br)n2)n1	-2	-5	1	-1	i	0.03
COc1cccc(NC(=O)c2ccc3snnc3c2)c1	17*	-12	-7	1	i	0.31
CCCCCCOc1ccc(N2C(=O)CC(SC(=NCC)NCC)C2=O)cc1 (centres undefined)	2	-3	0	0	i	-1.7
N#C/C(C(=O)NCCc1ccccc1)=C1/N=C(NC(=O)c2cccs2)c2ccccc21	-4	-29	-5	1	+	0.49
CCOC(=O)CCc1c(C)c2ccc(OCc3cc([N+](=O)[O-])ccc3OC)c(C)c2oc1=O	-1	30*	-11	-1	i	0.01
O=C(Nc1nonc1NC(=O)c1cccs1)c1cccs1	-4	-16	23	0	i	0.2
Cc1ccc(Nc2nc(N)nc(CN3CCN(Cc4ccc5c(c4)OCO5)CC3)n2)cc1Cl	-9	-11	-44	0	+	-2.1
Cc1ccc(C(=O)N/C(=C\c2cccs2)C(=O)NCc2cccnc2)cc1	4	-18	30*	0	i	-0.34
CN(CC(=O)Nc1ccccc1C(F)(F)F)C(=O)COc1cccnc1[N+](=O)[O-]	-3	-12	13	0	i	-0.55
CC1CCCC(NC(=O)COC(=O)COc2ccccc2Cl)C1C (centres undefined)	11*	3	14	0	i	-0.51
Cc1ccccc1NC1=C/C(=N\S(=O)(=O)c2cccs2)c2ccccc2C1=O	-2	14	-45	1	i	?
COc1ccccc1NC(=S)NC(=O)/C=C/c1ccco1	-6	-18	-4	0	i	0.23

Assay outcomes from PubChem BioAssay.
